From PubChem
A selection follows.
aSyn 5UTR act: Activators via SNCA 5'UTR binding, MLPCN; alpha-synuclein 5'UTR reporter, activators screen; activity score, % (tested at 7.5 µM), hits read low; 300,000 compounds, 7.1% hits; AID 1814; in the data active = activity score below about -60%
Each line names hits and unclear results; the compound was inactive in the other large screens.

O=C(O)c1ccc(/C=N\Nc2ccccn2)cc1	aSyn 5UTR act -79
O=C(/C=C/c1cccs1)c1ccc(Br)cc1	aSyn 5UTR act -95.8
CN(C)c1ccc(/C=C/c2nc3ccccc3s2)cc1	none
CC(C)(C)NC(=O)COc1ccc(-c2ccccc2)cc1	aSyn 5UTR act -110.5
Cc1cccc(C(=O)NNC(=O)c2ccc(Cl)cc2)c1O	aSyn 5UTR act -141
O=C(NC1CCCC1)c1ccc(CSCc2ccccc2F)o1	aSyn 5UTR act -62.6
S=c1[nH]nc(Cn2c(-c3ccccn3)nc3ccccc32)n1-c1ccc2c(c1)OCCO2	aSyn 5UTR act -75
O=C(Nc1cccc2ccccc12)c1ccc([N+](=O)[O-])o1	aSyn 5UTR act -178.8
N/C(=N\OC(=O)c1cccc2ccccc12)c1cccnc1	aSyn 5UTR act -184.0
Cc1cccc(N/C=C/C(=O)c2ccc(Cl)cc2)c1	aSyn 5UTR act -157.2
O=C1Nc2cc(Cl)c(Cl)cc2N(O)N1c1ccc(Cl)cc1	aSyn 5UTR act -149
CCC/C(=N\NC(=O)c1csc(C)c1C)c1cccs1	aSyn 5UTR act -108.9
CCN1CCN(/C=N/c2nc3c(s2)CCCC3)CC1	none
Cc1ccc(Nc2n[nH]c(C)c2[N+](=O)[O-])cc1	aSyn 5UTR act -221.4
COc1ccc(C(=O)Nc2nnc(SCC(=O)Nc3ccc(NC(C)=O)cc3)s2)c(OC)c1	aSyn 5UTR act -63
CCn1nc(C)c(CNC(=O)Nc2ccc3c(c2)OCO3)c1C	aSyn 5UTR act -70
O=C(COc1ccccc1)Nc1nc2ccccc2[nH]1	aSyn 5UTR act -150
COc1ccc(C(=O)NC(=S)NNC(=O)c2ccc3ccccc3n2)cc1	none
Cc1ccc(C(=O)Nc2cccc(Oc3ccccc3)c2)o1	aSyn 5UTR act -125.7
O=C(Nc1cccc([N+](=O)[O-])c1)C(=O)N1CCCCC1	aSyn 5UTR act -150.9
COc1ccc(CCN(C)C(=O)CCc2nnc(-c3ccccc3)o2)cc1OC	aSyn 5UTR act -86.1
CCOC(=O)Cc1cnc(NC(=O)c2ccccc2)s1	aSyn 5UTR act -112.8
N/C(=N\OC(=O)c1ccc(Cl)cc1)c1ccc(Cl)cc1	aSyn 5UTR act -121.7
CN(C)c1ccc(/C=C/c2nc3ccccc3c(=O)[nH]2)cc1	none
Oc1cccc2c(NC(=S)Nc3ccc(OC(F)F)cc3)cccc12	aSyn 5UTR act -138.1
O=C(CSc1ccccc1)Nc1ccc(N2CCOCC2)c(F)c1	aSyn 5UTR act -99.4
COc1ccc(-c2cc(C(=O)N3CCCc4ccccc43)no2)cc1	aSyn 5UTR act -107
COc1ccc(N2C(=O)c3ccccc3NC23CCC(C)CC3)cc1 (stereo not given)	aSyn 5UTR act -106.0
COc1cccc(NC(=O)c2ccc(NC(=O)C(C)C)cc2)c1	aSyn 5UTR act -114.6
Nc1cc(Nc2ccc(Br)cc2)nc(N)n1	aSyn 5UTR act -149.4
c1ccc(CSCc2cn3ccccc3n2)cc1	aSyn 5UTR act -135
CC(=Nc1ccccc1)c1sc2ccccc2c1O	aSyn 5UTR act -383.5
CCCCOC(=O)N/N=C/C=C/c1ccccc1	aSyn 5UTR act -87.5
Cc1cccc(-c2cnn(-c3cccc([N+](=O)[O-])c3)c2N)c1	aSyn 5UTR act -75.3
CN(C)c1ccc(/C=N/NC(=O)c2ccnn2C)cc1	aSyn 5UTR act -110
N/C(=N/OC(=O)c1ccccc1Cl)c1nonc1N	aSyn 5UTR act -84.9
O=C(Nc1ccc(F)cc1F)c1cc(-c2ccc3c(c2)OCO3)on1	aSyn 5UTR act -110
COc1cc(-c2noc(C)c2C#Cc2ccsc2)cc(OC)c1OC	none
COc1ccccc1-c1nc(-c2ccc(Br)o2)no1	aSyn 5UTR act -95
S=c1[nH]nc(-c2ccco2)n1/N=C/C(Cl)=C/c1ccccc1	aSyn 5UTR act -172
Cn1cccc1-c1nc2ccc(NC(=O)c3cccs3)cc2[nH]1	aSyn 5UTR act -114.7
Cc1csc(NC(=O)c2oc3ccccc3c2C)n1	aSyn 5UTR act -68
CCCCOc1ncnc2c1[nH]c1ccc(F)cc12	aSyn 5UTR act -118
COCCNC(=O)c1nc2ccccc2s1	aSyn 5UTR act -82.6
O=C(N/N=C1\CCc2ccccc21)c1ccc(O)cc1	aSyn 5UTR act -75.0
CCS(=O)(=O)n1nc(-c2ccccc2)nc1NCc1ccco1	aSyn 5UTR act -71
Cc1ccc(/C=C/C(=O)NCCc2ccccc2)o1	aSyn 5UTR act -99
Cc1c(-c2nc(N)nc(Nc3ccccc3)n2)oc2ccccc12	aSyn 5UTR act -134.4
S=C(Nc1ccc2c(c1)OCCO2)Nc1ccc2c(c1)OCO2	aSyn 5UTR act -75
CNC(=O)c1c(Cl)cnn1-c1ccc(C)cc1	aSyn 5UTR act -151
COc1ccc(Nc2nccc3c2nnn3C)cc1	aSyn 5UTR act -144
Cc1ccc(C)c(C2NC(=O)c3ccccc3N2)c1 (stereo not given)	aSyn 5UTR act -70
CCOC(=O)C(C)Oc1cccc2c(=O)n(CC(=O)NCc3ccc(F)cc3)ccc12 (stereo not given)	none
CCN(CC(=O)c1c(N)n(C)c(=O)n(C)c1=O)c1cccc2ccccc12	aSyn 5UTR act -72
Cc1ccc(Nc2nc3ccccc3c(=O)[nH]2)cc1C	aSyn 5UTR act -194.9
COc1ccc(CC(=O)Nc2ccc(-c3cn4ccccc4n3)cc2)cc1	aSyn 5UTR act -123.8
COc1ccc(-c2nc3ncccn3c2Br)cc1	aSyn 5UTR act -148
O=C(Oc1ccc(-c2cnc3ccccc3n2)cc1)c1cc([N+](=O)[O-])ccc1Cl	aSyn 5UTR act -176
Oc1ccc(CNc2ccc(F)cc2)c2cccnc12	none
NNc1nc2ccc(Cl)cc2s1	aSyn 5UTR act -140
CCn1cnc2cc(NCc3nc4ccccc4n3Cc3ccccc3)ccc21	aSyn 5UTR act -138
N#C/C(=C\c1ccc(O)c([N+](=O)[O-])c1)c1nc2ccccc2s1	aSyn 5UTR act -66
Cc1cc(C(=O)Nc2nnc(C3CCCCC3)s2)no1	aSyn 5UTR act -63.5
N/C(=N\OC(=O)c1cccnc1)c1ccccc1Cl	aSyn 5UTR act -68.9
O=c1[nH]c(N/N=C\c2ccc3c(c2)OCO3)nc2ccccc12	aSyn 5UTR act -161
Clc1cccc(/C=N/N2CCN(Cc3ccccc3)CC2)c1	aSyn 5UTR act -91.3
Cc1c(C(=O)Nc2ccc(Br)cc2)cnn1C	aSyn 5UTR act -112.1
C(/CCc1ccccc1)=N\Nc1nc2ccccc2[nH]1	aSyn 5UTR act -67
COc1ccc(C(=O)/C=C/Nc2cccc(O)c2)cc1	aSyn 5UTR act -93.8
O=C(CCc1nnc(CCc2c[nH]c3ccccc23)o1)NC1CCC1	aSyn 5UTR act -133
Cc1cc(N)c(NC2=CC(=O)CC(C)(C)C2)cc1C	aSyn 5UTR act -107.7
CCN1/C(=C\C=C2\C(=O)N(C)C(=S)N2C)Sc2ccccc21	aSyn 5UTR act -81.2
COc1ccc2c(c1)c(/C=N/Nc1nc3ccccc3[nH]1)c(C)n2C	aSyn 5UTR act -115.2
Cc1ccc(C)n1-c1ccc(C(=O)Nc2ccccc2F)cc1	aSyn 5UTR act -157
NC(=O)N/N=C/c1ccc(-c2cccc(C(F)(F)F)c2)o1	aSyn 5UTR act -84
COc1ccc(Nc2cc(C)nc(N)n2)cc1	aSyn 5UTR act -64.0
CCCn1nnc(NC(=O)c2sc3ccccc3c2Cl)n1	aSyn 5UTR act -104.1
CCn1cc(C(=O)O)c(=O)c2cnc(N3CCN(C(=S)Nc4ccccc4Cl)CC3)nc21	aSyn 5UTR act -112
COc1ccc(NC(=O)COC(=O)c2c(F)cccc2Cl)cc1OC	aSyn 5UTR act -110.3
COc1cccc(NC(=O)c2csc3c2CCCC3)c1	aSyn 5UTR act -134
c1ccc2c(c1)Cn1nc(Cc3nc4c(s3)CCCC4)nc1-2	aSyn 5UTR act -79
CC1CCN(C(=O)CSCc2ccc(Cl)cc2)CC1	aSyn 5UTR act -95
